TROY NFkB inh = inhibitors of TROY-dependent NF-kB signaling | Q293 LMP1-TROYcd NF-kB luciferase reporter, 4 h | inhibition, % at 10 µM | 360,000 compounds, 0.98% hits | AID 1347056;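 active = compounds whose plate-normalised and pattern-corrected inhibition of the luciferase reporter signal at the single screening dose is 50% or more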
LMP1 NFkB inh = inhibitors of Epstein-Barr LMP1-induced NF-kappaB reporter; LMP1-induced NF-kappaB luciferase reporter cells, luminescence; inhibition, % at 12.5 µM; 350,000 compounds, 0.69% hits; in the data active = inhibition above about 41%; inconclusive = no clear call, values can overlap the other calls
LGR2 inh = blocks bursicon-induced cAMP signaling via Drosophila LGR2; AID 720647; 380,000 compounds, 0.35% hits; inhibition, % at 9.99 µM; HEK293 LGR2, CRE-luciferase, bursicon-stimulated, 4 h;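 active = drop in luminescence signal, shown as inhibition above about 50% in the replicate tests, limit read from the data, passing the limit was not always enough; inconclusive = probably only some replicates passing the limit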;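 note: agonist challenge used bursicon conditioned medium at about half maximal strength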
TWEAK Fn14 block = blocks TWEAK-Fn14 interaction in a reporter cell assay. 360,000 compounds, 2% hits. inhibition, % at 10 µM. TWEAK-stimulated Fn14 reporter cells, luciferase luminescence, 8 h; in the data active = inhibition above about 50%
EWS-Fli block = inhibitors of EWS/Fli oncoprotein transcriptional activity | A673 NR0B1-luciferase reporter, viability-normalised | inhibition, % at 12.6 µM | 350,000 compounds, 0.67% hits;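 active = mean inhibition of at least 50% after viability correction, with every replicate also passing that limit; inconclusive = mean reaches 50% but only one of two replicates passes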;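 note: firefly luciferase signal divided by Alamar Blue viability fluorescence both relative to DMSO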
Large screens that a line does not name were inactive. Shown are actives, neighbours in structure and some others; about 2.5% of the full set was active somewhere.

COC(=O)[C@@H]1[C@@H](CO)[C@@H]2Cn3c(ccc(C4=CCCCC4)c3=O)[C@H]1N2CC1CCCC1	none (no result: TROY NFkB inh, LMP1 NFkB inh, TWEAK Fn14 block)
Cc1ccccc1C(=O)N1Cc2cnnn2-c2ccccc2C1C#N (stereo unspecified)	none
CCCN1[C@@H]2Cn3c(ccc(-c4ccccc4)c3=O)[C@H]1[C@@H](C(=O)OC)[C@@H]2CO	none (no result: TROY NFkB inh, LMP1 NFkB inh, TWEAK Fn14 block)
CC=Cc1ccc2n(c1=O)C[C@H]1[C@H](CO)[C@@H](C(=O)OC)[C@@H]2N1CC1CCCC1 (mixture of isomers)	none (no result: TROY NFkB inh, LMP1 NFkB inh, TWEAK Fn14 block)
CCn1c(O)c(N=Nc2ccc(S(=O)(=O)N3CCOCC3)cc2)c(=O)n(CC)c1=S	TWEAK Fn14 block 57.0
N#Cc1cccc(-c2ccc([C@H]3[C@H](CO)N4CCCCN(C(=O)Cc5cccnc5)C[C@@H]34)cc2)c1	none (no result: TROY NFkB inh, LMP1 NFkB inh, TWEAK Fn14 block)
COc1ccc(-c2ccc([C@@H]3[C@@H](CO)N4CCCCN(C(=O)Cc5ccccc5)C[C@@H]34)cc2)cc1	none (no result: TROY NFkB inh, LMP1 NFkB inh, TWEAK Fn14 block, EWS-Fli block)
CC(=O)OC(C)(C)/C=C/C(=O)C(C)(O)C1C(O)CC2(C)C3CC=C4C(CC(O)C(=O)C4(C)C)C3(C)C(=O)CC12C (stereo unspecified)	TROY NFkB inh 60.6, LGR2 inh 89.0, TWEAK Fn14 block 63.1
O=C1NC(=O)N(Cc2ccccc2)C(=O)/C1=C/C=C/c1ccco1	EWS-Fli block 65
O=P1(N(CCCl)CCCl)NCCCO1 (stereo unspecified)	LMP1 NFkB inh 85.4
CCn1nc(-c2cccs2)nc2c(=O)n(C)c(=O)nc1-2	TROY NFkB inh 66.4, TWEAK Fn14 block 73.4 (no result: LGR2 inh, EWS-Fli block)
CCOC(=O)c1c(N)n(Cc2ccco2)c2nc3ccccc3nc12	none (no result: LGR2 inh, EWS-Fli block)
N#CC(C#N)=NNc1ccc(-n2ccc(C(F)(F)F)n2)cc1	TROY NFkB inh 67, LMP1 NFkB inh 60, LGR2 inh 78, TWEAK Fn14 block 91
CCOC(=O)[C@]12Cc3ccccc3[C@H]1N(C)C(=O)c1cc(OC)ccc12	none (no result: LMP1 NFkB inh)
COC(=O)C[C@H]1CC[C@H]2NC[C@H](O)COC[C@@H]2O1	none (no result: TROY NFkB inh, LMP1 NFkB inh, TWEAK Fn14 block)
CC[n+]1c(/C=C/C=C/c2ccc(N(C)C)cc2)sc2ccccc21	TROY NFkB inh 52, TWEAK Fn14 block 56
CC(C)c1ccc(N2C(=O)NC(=O)/C(=C\C=C\c3ccco3)C2=O)cc1	EWS-Fli block 74 (no result: TROY NFkB inh, LMP1 NFkB inh, TWEAK Fn14 block)
O=C(c1cc(C(=O)NCc2ccccc2)c(=O)n(Cc2ccccc2)c1)c1cc(Br)ccc1O	TWEAK Fn14 block 51.1 (no result: EWS-Fli block)
CC(C)COC(=O)c1ccccc1C(=O)OCC(C)C	none
Cc1cccc(C)c1-n1nnnc1C(CCc1ccccc1)N1CCC(n2c(=O)[nH]c3ccccc32)CC1 (stereo unspecified)	TROY NFkB inh 81, TWEAK Fn14 block 107 (no result: LMP1 NFkB inh)
COC(=O)[C@@H]1[C@@H](CO)[C@@H]2Cn3c(ccc(-c4ccncc4)c3=O)[C@H]1N2S(=O)(=O)c1ccccc1C	none (no result: TROY NFkB inh, LMP1 NFkB inh, TWEAK Fn14 block)
Cc1ccccc1CN1Cc2cnnn2-c2ccccc2C1C#N (stereo unspecified)	TROY NFkB inh 55.8, LGR2 inh inconclusive, TWEAK Fn14 block 95.7
ClCCN(CCCl)c1ccc(C=NNc2ncccn2)cc1	none
N#Cc1ncc(N=Cc2ccc(N(CCCl)CCCl)cc2)s1	LMP1 NFkB inh 59, TWEAK Fn14 block 53
CCCCn1c(NC(=O)c2ccco2)c(C(=O)OCC)c2nc3ccccc3nc21	TROY NFkB inh 52.5 (no result: LGR2 inh, EWS-Fli block)
CCn1nc(/C=C/c2ccccc2)nc2c(=O)n(C)c(=O)nc1-2	TROY NFkB inh 83.4, LMP1 NFkB inh 71.7, LGR2 inh 104.3, TWEAK Fn14 block 106.2
CC[n+]1c(-c2ccccc2)c2cc(N)ccc2c2ccc(N)cc21	TROY NFkB inh 52.6, TWEAK Fn14 block 95.1
COC(=O)C(Cc1ccc(N(CCCl)CCCl)cc1)N=Cc1ccccc1O (stereo unspecified)	LMP1 NFkB inh 72.8, EWS-Fli block 66.9
O=[N+]([O-])/C=C/c1c(Cl)cccc1Cl	TWEAK Fn14 block 51.7
O=C(Cc1cccnc1)N1CCCCN2[C@@H](CO)[C@@H](c3ccc(C#CC4CCCC4)cc3)[C@@H]2C1	none (no result: TROY NFkB inh, LMP1 NFkB inh, TWEAK Fn14 block)
COc1ccc(C#Cc2ccc([C@H]3[C@H]4CN(C(=O)Cc5ccncc5)CCCCN4[C@H]3CO)cc2)cc1	none (no result: TROY NFkB inh, LMP1 NFkB inh, TWEAK Fn14 block, EWS-Fli block)
COC(=O)C(O)(c1ccc(NC(=S)NC(=O)c2ccc(Cl)cc2Cl)c(C)c1)C(F)(F)F (stereo unspecified)	TROY NFkB inh 63.7, TWEAK Fn14 block 55.6
O=C(Cc1ccccc1)N1CC2(C1)[C@H](c1ccccc1)[C@H](CO)N2Cc1cccc(Cl)c1	none (no result: TROY NFkB inh, LMP1 NFkB inh, TWEAK Fn14 block)
COc1ccc(-[n+]2c(-c3ccccc3)cc(-c3ccccc3)cc2-c2ccccc2)cc1	none (no result: TROY NFkB inh, LMP1 NFkB inh, TWEAK Fn14 block)
Cc1ccccc1-c1ccc([C@H]2[C@@H](CO)N3CCCCN(C(=O)Cc4ccccn4)C[C@H]23)cc1	none (no result: TROY NFkB inh, LMP1 NFkB inh, TWEAK Fn14 block)
Cc1ccc(/C=C2\C(=O)NC(=S)N(c3ccccc3F)C2=O)s1	LGR2 inh 88 (no result: EWS-Fli block)
COC(=O)[C@@H]1[C@@H](CO)[C@@H]2Cn3c(ccc(-c4ccccc4F)c3=O)[C@H]1N2C(=O)C1CC1	none (no result: TROY NFkB inh, LMP1 NFkB inh, TWEAK Fn14 block)
CC[C@@H](O)C[C@H]1CCC[C@@]2(C[C@@H]3OC(=O)/C=C/[C@@](C)(O)[C@@H](O)[C@H](C)[C@@H](O)[C@H](OC4CCC(N(C)C)C(C)O4)[C@@H](O)[C@](C)(O)CCCCC/C=C/[C@@H]4CC(C)(C)O[C@@]4(O)C[C@H](O2)[C@H]3C)O1 (stereo partly specified)	TWEAK Fn14 block 60.5 (no result: LGR2 inh)
CCCCn1c(NS(=O)(=O)c2ccc(C)cc2)c(C(=O)OCC)c2nc3ccccc3nc21	TROY NFkB inh 62.9, TWEAK Fn14 block 57.9
CC(C)c1ccc(N2C(=O)NC(=O)/C(=C\c3cnc(-c4ccccc4)nc3)C2=O)cc1	none (no result: LGR2 inh, EWS-Fli block)
OC[C@H]1[C@@H]2c3ccccc3NC[C@@H]2N1Cc1cccnc1	none (no result: TROY NFkB inh, LMP1 NFkB inh, TWEAK Fn14 block)
NC(=S)c1cn(C2OC(CO)C(O)C2O)c2ncnc(N)c12 (stereo unspecified)	TROY NFkB inh 68, LGR2 inh 102, TWEAK Fn14 block 103
COc1cc(OC)c(OC)cc1/C=C1\C(=O)NC(=O)N(Cc2ccccc2)C1=O	TROY NFkB inh 55
CCN(CC)c1ccc(/C=C/[N+](=O)[O-])cc1	none
C[CH2][Hg][S]c1ccccc1C(=O)O	LGR2 inh 96, TWEAK Fn14 block 92
Oc1ccc(-[n+]2c(-c3ccccc3)cc(-c3ccccc3)cc2-c2ccccc2)cc1	TROY NFkB inh 62, LGR2 inh 103, TWEAK Fn14 block 87
CCOC(=O)[C@]12Cc3cc(OC)ccc3[C@H]1N(C1CCCCC1)C(=O)c1cc(OC)ccc12	TROY NFkB inh 55, LGR2 inh 51 (no result: LMP1 NFkB inh)
O=C(O)[C@@H]1[C@@H](CO)[C@@H]2Cn3c(ccc(C4=CCCCC4)c3=O)[C@H]1N2CCc1ccccc1	none (no result: TROY NFkB inh, LMP1 NFkB inh, TWEAK Fn14 block)
